HPGD block: HPGD (human) dehydrogenase inhibition; Potency, µM, for inactives: top-dose activity change, negative = inhibition, hits mostly inhibitors; purified HPGD, NADH fluorescence kinetic, PGE2 substrate; AID 894; P15428; actives 4.3% (n = 150,000); also: potency is read from the fitted curve at half-maximal effect
Target sequence (P15428 whole entry, looked up): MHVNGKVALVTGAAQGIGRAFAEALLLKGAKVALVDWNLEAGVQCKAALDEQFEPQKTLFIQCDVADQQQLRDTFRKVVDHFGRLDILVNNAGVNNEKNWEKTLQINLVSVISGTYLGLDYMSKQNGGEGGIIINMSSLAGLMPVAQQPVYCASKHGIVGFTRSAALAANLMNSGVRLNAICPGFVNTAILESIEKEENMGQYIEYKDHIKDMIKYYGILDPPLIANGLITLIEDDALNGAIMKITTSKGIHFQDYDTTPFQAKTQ
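NADH formation kinetics: reaction with 30 uM PGE2 and 1 mM NAD+ (final), 20 nM enzyme, Tris-HCl pH 8 with Tween 20, after 15 min compound preincubation at room temperature. Fluorescence change, last versus first of five reads.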
ALDH1A1 inh: inhibitors of human aldehyde dehydrogenase 1A1; Purified ALDH1A1, NADH fluorescence, propionaldehyde substrate; Potency, µM (top dose mostly 75.3 µM), for inactives: at the top dose activity, negative = inhibition, actives largely listed as inhibitors; actives 7.3% (n = 220,000); AID 1030;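 also: potency is read from the fitted curve at half-maximal effect; plate controls were no enzyme wells and a reference inhibitor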
PNC inhibitor: blocks assembly of the perinucleolar compartment; actives 3.1% (n = 140,000); AID 2417; activity change (PNC), negative = inhibition, % at 10 µM; PC3M PTB-GFP, PNC prevalence imaging, 16 h; stronger effect = lower value;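 active = readout at or below -70, meaning at least 70% loss of cells showing the perinucleolar compartment, a nuclear body marking cancer cells; inconclusive = readout between -30 and a set limit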;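 also: plate controls were DMSO wells for no effect and camptothecin positive control wells for full effect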
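Read-out is percentage of cells bearing a perinucleolar compartment, from automated 20x imaging of fixed, Hoechst-stained PC3M PTB-GFP cells. Cells were seeded 4 h, then exposed 16 h to compound (23 nl of library stock) in duplicate plates.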
Starred values were filed as active, the others as inactive; u = inconclusive; x = no result shown; [ ] = dose if it differs, or a comment. Compounds with a hit are over-represented: about 11% of the library has one in this group of screens. Unless noted, calls follow the shape of the dose curve; as a rule, active = well fitted inhibition curve with a large enough effect (not every such curve was filed as active); inconclusive = small, poorly fitted or top-dose-only effect, or another doubt; inactive = no such curve, though single readings can be large or run the other way. Unless noted, % is scaled to controls: 0 for no effect and ±100 for the full control effect.

SMILES	HPGD block	ALDH1A1 inh	PNC inhibitor
CC1CCCC(C)N1C(=O)CSc1nnc(CSc2ncccn2)n1C (configuration not stated)	-12%	u	-100*
COc1cc(NS(=O)(=O)c2ccc(F)cc2)c(OC)cc1NC(C)=O	-13%	7.9µM*	14
CS(=O)(=O)C1=NSC2=NC(=O)/C(=C\c3cccn3-c3ccc(Cl)cc3)C(=N)N21	-16%	u	-3
COC(=O)[C@@]1(Cc2ccc(F)cc2)[C@H]2c3cc(C(=O)N4CCCC4)n(CCc4ccccn4)c3C[C@H]2CN1C(=O)c1ccccc1	1%	14%	-97*
CC(=O)OCC1C2CC[C@H]3C(OCc4ccc(F)cc4C(F)(F)F)OC[C@]4(C)[C@H]3C2=C(CN4C(=O)OC(C)(C)C)[C@H](C)C1COC(C)=O (some centres not stated)	-1%	-8%	x
COc1ccccc1Cc1nc(-c2ccncc2)no1	x	1%	x
Cc1ccccc1-c1nc2ccccc2c(=O)n1/N=C/c1ccccc1[N+](=O)[O-]	22µM*	14µM*	9
O=C(NCCC1=CCCCC1)c1ccc(Br)o1	-17%	3.5µM*	u
Oc1c(Cl)cc(Cl)cc1CNc1ccc(Br)cn1	u	-7%	u
CN1CCN(c2nc(-c3ccccc3)ncc2S(=O)(=O)c2ccccc2)CC1	x	14µM*	x
COc1cccc(NC(=O)CC2SC(=Nc3ccccc3)NC2=O)c1 (configuration not stated)	-11%	-11%	35
CC(/C=N/n1c(C2CCCCC2)n[nH]c1=S)=C\c1ccccc1	u	-8%	33
Cc1ccc(S(=O)(=O)N(C)Cc2ccc(C(=O)N/N=C3\CCCC(=O)C3)cc2)cc1	-17%	u	31
O=C(CSC(=S)N1CCCC1)c1cc(Br)cc(Br)c1O	x	16µM*	x
Cc1cc(C)n(C(=O)CCNC(=O)c2ccccc2Br)n1	7.9µM*	-1%	16
CCC1C(C#N)=C(N)OC2=C1C(=O)CC(C)(C)C2 (configuration not stated)	-22%	-11%	u
Cc1cc(C)c2[nH]c(=O)c(CN(Cc3cccs3)C(=S)NCC3CCCO3)cc2c1 (configuration not stated)	-21%	u	57
CCCCC(CC)C(=O)NCc1ccc(F)cc1 (configuration not stated)	-8%	-1%	-26
C=C1C(=O)O[C@@H]2[C@H]3O[C@]3(C)CCC=C(C)CC[C@@H]12	-4%	20µM*	x
CC1=C(C(=O)N2CCOCC2)C(c2ccc(O)cc2)NC(=S)N1 (configuration not stated)	-14%	u	-2
c1ccc(Cc2nnc3sc(-c4ccco4)nn23)cc1	-30%	u	50
CCS(=O)(=O)n1nc(-c2ccco2)nc1SC	8.9µM*	22µM*	-7
CC(NC(=O)C1CCC1)c1ccc(Br)cc1 (configuration not stated)	-28%	5%	-25
S=C(Nc1ccc2cn[nH]c2c1)Nc1ccccc1Cl	-15%	14µM*	u
O=C(COC(=O)/C=C/C(=O)N1CCN(c2ccccc2)CC1)NC(c1ccccc1)c1ccccc1	x	19µM*	x
SMILES	HPGD block	ALDH1A1 inh	PNC inhibitor
Cc1ccc(CNC(=O)C2CCN(S(=O)(=O)c3cccs3)CC2)o1	-25%	14µM*	u
O=C1COc2ccc(C(=O)c3ccccc3C(=O)O)cc2N1	-1%	-3%	26
COc1ccccc1NC(=S)N(CCCN1CCOCC1)Cc1ccccn1	-4%	3%	23
OCC(CO)(CBr)CBr	-9%	u	x
O=C(c1ccco1)N1CCN(C(=O)c2cnn3c(C(F)(F)F)cc(-c4cccs4)nc23)CC1	u	u	54
Cc1ccc(C2=Nc3ccc(Br)cc3C(c3ccncc3)=NN2)cc1	x	11%	x
COC(=O)C1CCN(Cc2ccc(OCCCN3CCN(c4ccc([N+](=O)[O-])cc4)CC3)cc2)CC1	x	2%	x
Cc1ccc(-n2ncc3c(NCc4cccnc4)ncnc32)c(C)c1	u	u	50
COc1cc(OC)cc(C(=O)NC(=S)NCCc2ccccc2)c1	-11%	1.1µM*	33
Nc1nc(SCC(=O)Nc2ccc3c(c2)CCC3)n[nH]1	-5%	9%	-13
CCN(CC)S(=O)(=O)N1CCC(C(=O)NCc2ccc(C)cc2)CC1	-9%	4.5µM*	22
Cc1ccccc1NC(=S)N(C)Cc1cn(C)c2ccccc12	u	2%	u
CC1CCN(c2ccc(NC(=O)c3ccccc3[N+](=O)[O-])cc2)CC1	x	-16%	x
NC(=O)C1CCN(C(=O)CSc2nc3ccccc3s2)CC1	-9%	u	-20
COc1ccc(C(=O)NC(=S)Nc2ccc3oc(=O)ccc3c2)cc1OC	2%	5%	46
CCOc1ccc(C(=O)CC(=O)C(=O)NCCc2ccc(OC)c(OC)c2)cc1	u	u	-5
C=CCNC(=O)N1CCc2nc(CCCC)c3c(c2C1)CO[C@@H](C)C3	1%	7%[13.5 µM]	x
COc1cccc(-c2nnn(CC(=O)O)n2)c1	-14%	13%	-91*
CCOc1ccc(NC(=O)CN2C(=O)NC(CCSC)C2=O)cc1 (configuration not stated)	x	8%	x
CC(=O)c1ccc(S(=O)(=O)N2CCN(C)CC2)cc1	x	2%	x
CCCC[C@@H]1C[C@H]1C(NC(=O)c1ccccc1)c1ccc(C(F)(F)F)cc1 (some centres not stated)	-13%	7%	x
Nc1cc(C(F)(F)F)cc2c1SCC(=O)N2	-7%	11%	u
COc1ccc(C)cc1NC(=O)C(OC(=O)c1ccc([N+](=O)[O-])o1)c1ccccc1 (configuration not stated)	-14%	18µM*	20
Cn1c(=O)c2c(-c3ccc(C(C)(C)C)cc3)n(CC3CCCO3)cc2n(C)c1=O (configuration not stated)	-19%	u	26
Cc1cccc(-c2nnc(SCC#N)n2-c2ccccc2)c1	-2%	-4%	-27
SMILES	HPGD block	ALDH1A1 inh	PNC inhibitor
COC(=O)c1sccc1NC(=O)c1cccnc1	28µM*	-5%	u
CC1=[N+](C)c2ccc3ccccc3c2C1(C)C	-17%	-8%	52
Cn1cccc1C(=O)N1CCC[C@@]2(CCN(c3ccccc3)C2)C1	-11%	u	x
COCCN=c1scc(-c2ccco2)n1/N=C/c1ccc(O)c(O)c1O	x	8.9µM*	x
Cc1cc(C)n(CC(O)COc2c(C)cccc2C)n1 (configuration not stated)	x	8%	x
CN(C)/C=C1/Sc2ccccc2C1=O	-16%	u	27
Cn1cccc1C(=O)N1CCC2(CCCN(c3ccccn3)C2)CC1	-26%	u	x
Cc1ccc(S(=O)(=O)NNC(=O)C2CCN(Cc3ccccc3)CC2)cc1	-8%	8%	-100*
COc1ccccc1NC(=S)N1CCn2cccc2C1c1cccnc1 (configuration not stated)	x	-14%	x
CC(=O)O[C@@]1(C(C)=O)CCC2C3C=C(Cl)C4=CC(=O)C5CC5[C@@]4(C)C3CC[C@]21C (some centres not stated)	-6%	1%	x
COc1ccccc1N1CCN(C(=O)c2ccc3c(=O)n(Cc4ccco4)c(=S)[nH]c3c2)CC1	-2%	u	u
O=c1cc(-c2ccc(O)cc2)oc2cc(O[C@H]3OC(CO)C(O)C(O)C3O)cc(O)c12 (some centres not stated)	-8%	-1%	x
COC(c1ccccc1Br)C(C)/C=C/CCO (configuration not stated)	x	3.2µM*	x
COc1ccc(NC(=O)N2CC3(CCN(C(=O)c4csnn4)CC3)C2)cc1	-7%	-6%	x
COc1ccc(OC)c(/C(C)=N/Nc2ccc(C(=O)O)cc2)c1	x	-13%	x

Screening data from PubChem BioAssay.
